Among the data in PubChem BioAssay (Tox21) are outcome and fluorescence, % of fluorescent control values, retold here.

The source made the active and inactive calls. The call rests on the fitted dose curve; in most records, active means well fitted curve in the direction sought with a large enough effect in the repeat runs; inconclusive means weak or mixed curves; inactive means flat fitted curve, though single readings scatter.
On the % scale 0 is the no-effect control and ±100 the full control effect.

This test in a line: qHTS assay to test for compound auto fluorescence at 460 nm (blue) in HepG2 cell free culture (AID 720685). The note with it: Cell-free culture medium, blue autofluorescence 405/460 nm; series mostly up to 91.3 µM. The source says:
U.S. Tox21 Program National Center for Advancing Translational Sciences [NCATS] NIH Chemical Genomics Center [NCGC] U.S. Environmental Protection Agency [EPA] National Institutes of Environmental Health Sciences [NIEHS] National Toxicology Program [NTP] U.S. Food and Drug Administration [FDA] Tox21 Assay Overview: Compound auto fluorescence often interferes with screening of the compound library against various biological targets and signaling pathways. Some of these compounds may have fluorophoric properties. Such properties may interfere with the assay outputs resulting in false positives and/or negatives. To decrease such complications and ensure the compound activities are relevant in terms of biological response, the Tox21 10K compound library was screened for auto fluorescence. From the fluorophores used as reporter signals in our screening assays, the auto fluorescence equivalencies of compounds against three fluorophores have been evaluated: Triamterene, Fluorescein and Rose Bengal sodium for blue, green and red fluorescence, respectively. The fluorescence intensities were measured using Excitation/Emission wavelengths at 405/460nm, 485/535nm and 540/590nm for blue, green and red labels, respectively. This assay includes the blue fluorescence data.
Tox21 Assay Protocol Summary: 5 uL of culture medium (MEM containing 10% FBS) per well was dispensed into black wall/clear bottom 1536-well plates using a Multidrop Combi Dispenser (ThermoFisher Scientific, Waltham, MA). After 23 nL compound or DMSO vehicle was transferred into assay plate by a pintool work station (Kalypsys, San Diego, CA), fluorescence intensities in the assay plates were measured by an Envision (PerkinElmer, Shelton, CT) plate reader using three labels for measuring blue, green and red fluorescence at […] 460, 535 and 590nm respectively.
A general note: Quantitative high-throughput screening tests each substance at several concentrations.
In the case of `[K+]`, the molecule was called inactive.
Take `CC1=NS(=O)(=O)c2cc(Cl)ccc2N1`: the outcome was inactive.
On the same count and under the same terms, the result for `O=C(CO)[C@@H](O)[C@H](O)[C@H](O)CO` reads “inactive”; that for `CC(C)CCCO`, “inactive”.
The same measure, in the same setting: the result for `Nc1ccn([C@@H]2O[C@H](CO)[C@@H](O)C2(F)F)c(=O)n1` reads “inactive”.
Still for that read-out and setting: the result for `CCCn1cc[n+](C)c1C` reads “inactive”.
For the molecule `NO`, the molecule was called inactive.
Regarding `Cc1nc2ccc(CN(C)c3ccc(C(=O)N[C@@H](CCC(=O)O)C(=O)O)s3)cc2c(=O)[nH]1`, the call was inactive.
Still for that read-out and setting: the same measure for `C=C(C)C(=O)OCC1CCCO1` (stereo not given): “inactive”; for `Nc1ccn([C@@H]2O[C@H](CO)[C@@H](O)[C@@H]2O)c(=O)n1`: “inactive”.
On the same count and under the same terms, the same measure for `COc1cc(C(=O)OC(COCCC(C)C)CN2CCOCC2)cc(OC)c1OC` (stereo not given): “inactive”.
As for `C=C(C)C(=O)OCCOCCOCCOCCOC(=O)C(=C)C`, the molecule was called inactive.
For the molecule `Cc1ccnc(NS(=O)(=O)c2ccc(N)cc2)n1`, the fluorescence, % of fluorescent control is 0.0941% [at 18.6 µM] (inactive).
Turning to `C[N+](C)(C)CCCCCCCCCC[N+](C)(C)C`, the result was inactive.
On the same count and under the same terms, the same measure for `CCCCc1ccc2c(n1)[C@@H](c1ccc(OC)cc1C[C@H](C)C(=O)O)[C@H](C(=O)O)[C@H]2c1ccc2c(c1)OCO2`: “inactive”.
On the same count and under the same terms, the result for `C=CCCC(=O)O` reads “inactive”; that for `FB(F)F`, “inactive”.
Regarding `CCCCCC(C)N` (stereo not given), the outcome was inactive.
The same measure, in the same setting: the same measure for `CN1[C@@H]2CC[C@H]1CC(OC(=O)C(O)c1ccccc1)C2` (stereo not given in full): “inactive”; for `O=CN(CCO)CCO`: “inactive”; for `CC(C)C[C@@H](N)C(=O)O`: “inactive”.
Still for that read-out and setting: the same measure for `Nc1c2c(nc3c1CCC3)CCCC2`: “inactive”.
For `N[C@@H](CCC(=O)O)C(=O)O`, the molecule was called inactive.
The same measure, in the same setting: the same measure for `COc1c(N2CCNC(C)C2)c(F)cc2c(=O)c(C(=O)O)cn(C3CC3)c12` (stereo not given): “inactive”; for `N[C@H](C(=O)O)[C@@H](O)c1ccc(O)c(O)c1`: “inactive”; for `CCN1C=CN(C)C1C` (stereo not given): “inactive”.
Still for that read-out and setting: the result for `C[N+]1(C)[C@@H]2CC(OC(=O)[C@H](CO)c3ccccc3)C[C@H]1[C@@H]1O[C@@H]12` (stereo not given in full) reads “inactive”; that for `CC1=CCC(O)(C(C)C)CC1` (stereo not given), “inactive”; that for `CN1CC(=O)N/C1=N/C(=O)Nc1cccc(Cl)c1`, “inactive”.
On the same count and under the same terms, the result for `CC[N+](C)(CC)CCOC(=O)C1c2ccccc2Oc2ccccc21` reads “inactive”; that for `CCCCc1nc(Cl)c(CO)n1Cc1ccc(-c2ccccc2-c2nn[nH]n2)cc1`, “inactive”.
`O=S(=O)(O)c1cc(O)c(O)c(S(=O)(=O)O)c1`: the result was inactive.
The same measure, in the same setting: the same measure for `COc1ccccc1OCC1CNC(=O)O1` (stereo not given): “inactive”; for `CC(C)=CCC/C(C)=C/C#N`: “inactive”.
The same measure, in the same setting: the result for `OCCCCCO` reads “inactive”; that for `CCCCCCCCCCOc1cc2c(=O)c(C(=O)OCC)c[nH]c2cc1OCC`, “inactive”.
Still for that read-out and setting: the same measure for `CCC1C(=O)OCC1Cc1cncn1C` (stereo not given): “inactive”.
In the case of `CCCc1ncc(C[n+]2ccccc2C)c(N)n1`, the fluorescence, % of fluorescent control is 0.0057% [at 18.6 µM] (inactive).
For the molecule `[Ca+2]`, the molecule was called inactive.
For `CC1(C)OC[C@@H](COC(=O)CCc2ccc(OC[C@@H](O)CNCCNC(=O)N3CCOCC3)cc2)O1`, the result was inactive.
